8 compounds from PubChem BioAssay (NCI) can be followed below.

SMILES strings stand for the structures. This is part of a sample that, as a whole, favours compounds with a hit. Of some 83,000 tested, about 20% had one in any assay.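 Percent growth is the endpoint: 0 to 100 indicates growth inhibition (40 means 60% inhibition), 0 means no net growth, and negative values indicate cell death.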 Unmarked numbers belong to inactive results. Calls of active or inactive are those of the source. How the source made its calls: active means growth percent below 10; inactive means the rest.

Among the test systems are DU-145 prostate; K-562 leukemia; MALME-3M melanoma; MDA-MB-231 breast; RXF 393 renal; SF-268 CNS; SF-295 CNS; SF-539 CNS; UACC-257 melanoma; M14 melanoma; HCT-15 colon; HT29 colon; SNB-75 CNS; SNB-19 CNS; U251 CNS; PC-3 prostate; SK-MEL-5 melanoma; UACC-62 melanoma; LOX IMVI melanoma; SK-MEL-28 melanoma.
Test in all cases: NCI-60 one-dose screen, 48 h (100 = growth as untreated, 0 = no growth, -100 = all killed)
Holding throughout (details): 10 µM unless noted

`COc1cccc2nc3n(c12)C(c1c(F)cccc1F)SC3` (centres undefined): the growth with DU-145 prostate was 128%; in the experiment with K-562 leukemia, 84.6%; in the experiment on MALME-3M melanoma, 101%; in the experiment with MDA-MB-231 breast it was 93.2%; in the experiment with RXF 393 renal, 105%; with SF-268 CNS it was 108%. Also, the growth with SF-295 CNS is 99.9%; with SF-539 CNS, 95.7%; with UACC-257 melanoma, 100%; with M14 melanoma it was 111%; in the experiment on HCT-15 colon, 101%; in the experiment on HT29 colon, 100%. For the same compound, the growth in the experiment with SNB-75 CNS was 96%; with SNB-19 CNS it was 101%; in the experiment with U251 CNS it was 92.5%; in the experiment with PC-3 prostate, 80.6%; in the experiment on SK-MEL-5 melanoma, 86%; with UACC-62 melanoma, 77.5%. For the same compound, the growth in the experiment on LOX IMVI melanoma was 93.1%; with SK-MEL-28 melanoma, 112%.

For `Cc1cccc2c1S/C(=C/c1ccc([N+](=O)[O-])cc1)C2=O`, the growth in the experiment on DU-145 prostate was 106%; in the experiment with K-562 leukemia, 42.2%; in the experiment with MALME-3M melanoma it was 99.4%; in the experiment with MDA-MB-231 breast, 103%; with RXF 393 renal, 140%; with SF-268 CNS, 103%. The growth with SF-295 CNS is 89.8%; in the experiment on SF-539 CNS, 101%; with UACC-257 melanoma, 108%; with M14 melanoma, 98.2%; in the experiment on HCT-15 colon, 100%; in the experiment on HT29 colon, 92.5%. Also, the growth in the experiment with SNB-75 CNS was 82.4%; in the experiment with SNB-19 CNS it was 98.4%; with U251 CNS, 78.4%; with PC-3 prostate, 91.5%; in the experiment on SK-MEL-5 melanoma it was 99.4%; with UACC-62 melanoma, 72.6%. For the same compound, in the experiment on LOX IMVI melanoma, the growth was 93.1%.

As to `c1cc2nc(-c3cn[nH]c3)c3c(c2cc1-c1cn[nH]c1)C1CCC3C1` (centres undefined), the growth in the experiment on DU-145 prostate is 81.4%; in the experiment on K-562 leukemia, 65%; with MALME-3M melanoma, 61.4%; in the experiment with MDA-MB-231 breast, 53%; in the experiment on RXF 393 renal, 15.3%; in the experiment with SF-268 CNS, 77%. Besides, the growth with SF-295 CNS was 57.8%; in the experiment on SF-539 CNS, 66.7%; with UACC-257 melanoma, 83.9%; in the experiment with M14 melanoma, 69.3%; in the experiment with HCT-15 colon it was 47.2%; in the experiment on HT29 colon, 81.8%. In addition, the growth is -1.68% (active) in the experiment on SNB-75 CNS; 78.9% with SNB-19 CNS; 72% in the experiment with U251 CNS; 62.3% with PC-3 prostate; 60.2% in the experiment on SK-MEL-5 melanoma; 59.6% in the experiment with UACC-62 melanoma. In the experiment on LOX IMVI melanoma, the growth is 69.1%.

Turning to `Cc1cc(N2CCCC2)nc(N(CCCNc2ccnc3cc(Cl)ccc23)Cc2ccccn2)n1`, the growth is 62.7% with DU-145 prostate; 11.3% in the experiment with K-562 leukemia; 39.4% with MALME-3M melanoma; 45.2% in the experiment with MDA-MB-231 breast; 25.8% in the experiment with RXF 393 renal; 62.5% with SF-268 CNS. For the same compound, the growth with SF-295 CNS is 66%; with SF-539 CNS, 9.89% (active); in the experiment with UACC-257 melanoma it was 49.4%; in the experiment with M14 melanoma, -15.9% (active); with HCT-15 colon, 32.3%; with HT29 colon, 11.2%. Besides, the growth was 77.4% in the experiment with SNB-75 CNS; 65.9% in the experiment on SNB-19 CNS; 55.3% in the experiment on U251 CNS; 52% with PC-3 prostate; 50.9% in the experiment on SK-MEL-5 melanoma; 79.8% with UACC-62 melanoma. Besides, in the experiment with LOX IMVI melanoma, the growth is 32.3%.

Consider `CCc1ccc(Oc2c(-c3ccc(OCCc4cccc(C(F)(F)F)c4)cc3O)n[nH]c2C(F)(F)F)cc1`, for which the growth was 25.6% in the experiment with DU-145 prostate; 7.94% (active) in the experiment with K-562 leukemia; 48.8% in the experiment with MALME-3M melanoma; 50.2% in the experiment on MDA-MB-231 breast; 80.7% with RXF 393 renal; 47.7% in the experiment with SF-268 CNS. Besides, the growth with SF-295 CNS is 87.6%; in the experiment on SF-539 CNS, 74%; in the experiment on UACC-257 melanoma, 56.6%; in the experiment on M14 melanoma, 59.1%; with HCT-15 colon, 23.8%; in the experiment with HT29 colon, 86.1%. The growth with SNB-75 CNS is 63.3%; in the experiment on SNB-19 CNS, 39.8%; in the experiment with U251 CNS, 12.1%; in the experiment with PC-3 prostate it was 46.1%; in the experiment on SK-MEL-5 melanoma, 42%; in the experiment on UACC-62 melanoma, 18.6%. In addition, the growth in the experiment on LOX IMVI melanoma was 17.6%.

For the compound `Nc1nc(Cl)cc(=O)n1Cc1ccccc1`, the growth with DU-145 prostate is 98.9%; in the experiment on K-562 leukemia, 106%; in the experiment on MALME-3M melanoma, 93.2%; in the experiment on MDA-MB-231 breast, 92%; in the experiment with RXF 393 renal it was 101%; in the experiment with SF-268 CNS, 103%. The growth in the experiment with SF-295 CNS is 95.5%; with SF-539 CNS, 96.2%; with UACC-257 melanoma, 93.1%; with M14 melanoma it was 93.3%; with HCT-15 colon, 98.3%; with HT29 colon, 103%. Moreover, the growth in the experiment with SNB-75 CNS was 82.3%; in the experiment with SNB-19 CNS it was 93.7%; in the experiment with U251 CNS it was 101%; in the experiment with PC-3 prostate, 95.7%; in the experiment with SK-MEL-5 melanoma it was 108%; with UACC-62 melanoma it was 88.6%. Further, in the experiment with LOX IMVI melanoma, the growth is 92.1%.

Consider `COc1ccc(-c2nc3sc(-c4ccc(Cl)cc4)cn3n2)cc1`, for which the growth in the experiment with DU-145 prostate is 80.7%; in the experiment with K-562 leukemia, 61.5%; with MALME-3M melanoma, 50.8%; in the experiment with MDA-MB-231 breast it was 13.3%; in the experiment on RXF 393 renal, 59%; in the experiment on SF-268 CNS it was 65.1%. Besides, the growth is 24.2% with SF-295 CNS; 15.4% in the experiment on SF-539 CNS; 84.6% in the experiment with UACC-257 melanoma; 91.1% in the experiment with M14 melanoma; 72% in the experiment with HCT-15 colon; 17.3% in the experiment with HT29 colon. The growth was -1.66% (active) with SNB-75 CNS; -1.95% (active) with SNB-19 CNS; -67.9% (active) in the experiment with U251 CNS; 58.1% with PC-3 prostate; 72.6% in the experiment on SK-MEL-5 melanoma; 68.6% with UACC-62 melanoma. The growth in the experiment on LOX IMVI melanoma was 54.2%; with SK-MEL-28 melanoma, 100%.

Take `CNC(=O)c1cc(-n2ccc3cc(NC(=O)c4ccc(N5CCOCC5)c(C(F)(F)F)c4)ccc32)ccn1`: the growth was 76% with DU-145 prostate; 25.5% in the experiment on K-562 leukemia; 73.9% with MALME-3M melanoma; 77.7% in the experiment on MDA-MB-231 breast; -2.7% (active) in the experiment on RXF 393 renal; 88.3% in the experiment on SF-268 CNS. In addition, the growth in the experiment on SF-295 CNS is -3.1% (active); in the experiment with SF-539 CNS, 30.6%; in the experiment on UACC-257 melanoma it was 84.3%; in the experiment on M14 melanoma, 62.4%; with HCT-15 colon it was 43.2%; in the experiment on HT29 colon, 25.1%. Further, the growth was 85.9% in the experiment on SNB-75 CNS; 81.1% in the experiment with SNB-19 CNS; 50.3% in the experiment with U251 CNS; 18% in the experiment on PC-3 prostate; 24.6% with SK-MEL-5 melanoma; 38.7% in the experiment with UACC-62 melanoma. Moreover, the growth in the experiment on LOX IMVI melanoma was 36.1%.
